The results in this text go back to PubChem BioAssay AID652048 (National Center for Advancing Translational Sciences (NCATS), 2013).

Out of some 410,000 compounds screened, about 2,400 (0.59%) were called active. This is one part of a sample in which actives are shown more often than they occur. Values without a mark were called inactive. No stated cut-off is given here; in the data, active means max activation above about 30%; inactive means the rest. *1 amine or outer side, *2 acyl side, *3 side chain or, on linkers, in order; H or OH if unused. Where a SMILES comes first, the peptide text is derived from it. Bridges are numbered along the chain shown (N, C = ends). [ ]: non-standard residue; d: D form. The star is where a group is joined. X2 = NC1=N[C@@H]([C@H](N[*:1])C(=O)[*:2])C[C@H](O)N1; ΔAla(Z-3-ureido) = NC(=O)N/C=C(\N)C(=O)O; β3hOrn = NCCC[C@H](N)CC(=O)*; Dap = NC[C@H](N)C(=O)O

D(3) dopamine receptor (Homo sapiens), sequence (P35462 whole entry, looked up): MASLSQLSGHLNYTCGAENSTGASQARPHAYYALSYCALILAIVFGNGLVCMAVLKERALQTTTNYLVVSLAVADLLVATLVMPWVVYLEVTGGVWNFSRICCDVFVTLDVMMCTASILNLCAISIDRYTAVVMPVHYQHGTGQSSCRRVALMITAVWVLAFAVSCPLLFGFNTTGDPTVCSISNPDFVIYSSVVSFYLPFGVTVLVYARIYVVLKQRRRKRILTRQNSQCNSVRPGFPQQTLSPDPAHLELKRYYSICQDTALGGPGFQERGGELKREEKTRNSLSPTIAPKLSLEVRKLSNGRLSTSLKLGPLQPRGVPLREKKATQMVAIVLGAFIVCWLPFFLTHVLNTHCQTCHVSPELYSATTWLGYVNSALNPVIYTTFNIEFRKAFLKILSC

The test has as its target D(3) dopamine receptor (Homo sapiens) (UniProt P35462). Kind of test: qHTS of D3 Dopamine Receptor Agonist: qHTS. Further: 0% is about no effect. The settings on record: D3R DiscoveRx beta-arrestin cells, luminescence, 90 min; active compounds read high. In outline:
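Agonist mode: compounds and dopamine controls were applied to plated cells for 90 min at 37 degrees C after an overnight attachment at 1500 cells/well. Luminescent read-out followed 30 - 60 minutes at room temperature with DiscoveRx detection reagent.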
A general note: Quantitative high-throughput screening tests each substance at several concentrations.
Take `C=CCc1ccc(OCC(O)CN2CCN(Cc3ccccc3)CC2)c(OC)c1` (stereo unspecified): the max activation is -9.27%.
With `COc1ccc(CCNC(=O)COc2cc(C)cc3oc(=O)c(C)c(C)c23)cc1OC`, the max activation is 42.4% (active).
With `O=C1OC(/C=C/c2ccccc2)=NC/1=C/c1ccco1`, the max activation is 30.1% (active).
As to `NC(=O)C(=O)N/N=C/c1ccc([N+](=O)[O-])o1`, the max activation is -13.9%.
Next, `Cc1nn(-c2ccc(N3CCCCC3)nn2)c(C)c1CCC(=O)NCc1ccccc1F`: 13.4%; `CCc1nc2ccccc2n(CCOCCOCCn2c(=O)c(CC)nc3ccccc32)c1=O`: 1.74%.
With `COCCCNC(=O)CSc1nc2ccc(N3CCOCC3)cc2c(=O)n1CCc1ccccc1`, the max activation was -3.98%.
Next, `COc1cc(CN(C(=O)c2ccccc2Br)c2ccccn2)cc(OC)c1OC`: -5.51%.
For `Cc1cc(C)cc(NC(=O)N(C)Cc2ccccc2)c1`, the max activation is -3.6%.
For `CCNS(=O)(=O)c1cc(-c2nnc(Nc3cccc(C(F)(F)F)c3)c3ccccc23)ccc1C`, the max activation is 13.3%.
Regarding `Cc1ccc(-c2ncc(Cl)cc2-c2ccc(S(C)(=O)=O)cc2)cn1`, the max activation was 3.29%.
Take `CO/N=C(/C(=O)N[C@@H]1C(=O)N2C(C(=O)O)=C(Cn3nnc(C)n3)CS[C@H]12)c1csc(N)n1`: the max activation was -4.25%.
In the case of `CCOC(=O)c1ccc(NC(=O)CCS(=O)(=O)c2ccc(C)cc2)cc1`, the max activation was 4.32%.
As for `COc1ccc2sc(-c3ccc(N(C)C)cc3)c(C#CCO)c2c1`, the max activation was 38.4% (active).
Next, `COc1cccc(N2CCN(C(=O)CCCCCn3c(=O)[nH]c4ccccc4c3=O)CC2)c1`: -3.38%; `CC(=O)O[C@]1(C(C)=O)CC[C@H]2[C@@H]3CCC4=CC(=O)CC[C@]4(C)[C@@]3(F)[C@@H](O)C[C@@]21C`: 9.73%; `COc1ccc(C(=O)NC(=S)Nc2ccccc2N2CCN(S(C)(=O)=O)CC2)cc1OC`: 34.6% (active).
For the compound `CCOC(=O)c1[nH]cnc1C(=O)Nc1ccccc1C`, the max activation is 4.49%.
Consider `O=C(c1ccco1)N1CCN(Cc2cccc(C(F)(F)F)c2)CC1`, for which the max activation is 8.47%.
Take `COc1cccc(C(=O)Nc2c3c(nn2-c2cccc(C)c2C)CS(=O)(=O)C3)c1OC`: the max activation is -20.8%.
On to `CC(C)c1ccccc1OCC(O)CN(CC(O)COc1cccc2ccccc12)C(C)C` (stereo unspecified), for which the max activation is 13.3%.
As for `COc1ccccc1-n1c(=S)[nH]c2c(sc(=S)n2-c2ccc(C)cc2C)c1=O`, the max activation was 37.7% (active).
For `Cc1cc(C(=O)Nc2cccc(C(F)(F)F)c2)c2c(C)nn(-c3cccc(F)c3)c2n1` the value was 8.25%.
In the case of `Fc1ccc2[nH]c3c(N4CCSCC4)ncnc3c2c1`, the max activation is 42.3% (active).
Take `CC(C)(C)OC(=O)CNC(=O)c1[nH]cnc1C(=O)N[C@@H](CCCCN)C(=O)OC(C)(C)C`: the max activation is 0%.
For `O=C(COC(=O)c1cc(=O)[nH]c2ccccc12)Nc1nc(-c2cccc(Br)c2)cs1` the value was 38.6% (active); for `CCOc1ccccc1CNC(=O)c1ccc(-n2c(C)cc3c2CCC(C)C3)cc1` (stereo unspecified), -10.9%.
With `CC(CCc1ccccc1)NC(=O)c1cnc(Cl)c(Cl)c1` (stereo unspecified), the max activation was -0.183%.
With `C=C1C(=C/C=C2\CCC[C@]3(C)[C@@H]([C@H](C)CCCC(C)(C)O)CC[C@@H]23)C[C@@H](O)C[C@@H]1O`, the max activation was 31.6% (active).
As to `CCN1CCN(C(=O)N[C@@H](C(=O)N[C@@H]2C(=O)N3[C@@H]2SC(C)(C)[C@H]3C(=O)O)c2ccccc2)C(=O)C1=O`, the max activation is -1.19%.
Regarding `COc1ccc(Cl)cc1NC(=O)Cn1c(=O)c2ccccc2n2nncc12`, the max activation was -7.09%.
`Cc1ccc(OCC(=O)Nc2ccc(OCc3cc(=O)n4c(C)csc4n3)cc2)cc1C`: the max activation is 4.15%.
With `COc1ccc(C)cc1Nc1nc2ccccc2c2nnc(C)n12`, the max activation is 8.25%.
Consider `O=C(/C=C/c1cccc(F)c1)NC1CC1`, for which the max activation is 7.01%.
Turning to `COC(=O)[C@@H]1CC2=CC(=O)CC[C@]2(C)[C@@]23O[C@@H]2C[C@@]2(C)[C@@H](CC[C@@]24CCC(=O)O4)[C@H]13`, the max activation was 3.79%.
On to `CCOC(=O)c1cnc(SCC(=O)Nc2cccc(OC)c2)nc1N`, for which the max activation is 6.65%.
Regarding `CSc1ncnc2c1ncn2CCCNCc1ccco1`, the max activation was -2.72%.
For `COc1cc2c(cc1OC)CC(=O)N(CCCN(C)C[C@H]1Cc3cc(OC)c(OC)cc31)CC2` the value was -16.3%.
Turning to `Cn1c(=O)sc2cc(NS(=O)(=O)c3ccc(C(C)(C)C)cc3)ccc21`, the max activation was -11%.
Consider `O=C1C(c2[nH]c3ccccc3c2O)=Nc2ccccc21`, for which the max activation was -8.96%.
As for `NCCC[C@H](N)CC(=O)N[C@H]1CNC(=O)[C@H]([C@H]2C[C@H](O)NC(N)=N2)NC(=O)/C(=C/NC(N)=O)NC(=O)[C@H](CO)NC(=O)[C@H](CO)NC1=O` (β3hOrn-[Dap]SS[ΔAla(Z-3-ureido)][X2]; lactam 1-C), the max activation is 4.66%.
Take `CC(C)=CCc1c(O)c(CC=C(C)C)c2occ(-c3ccc(O)cc3)c(=O)c2c1O`: the max activation is 84.1% (active).
Next, `COc1ccc(C(=O)NC2CCCc3c2cnn3-c2cccc(C)c2C)c(OC)n1` (stereo unspecified): 48.2% (active).
For `CCc1ccc(S(=O)(=O)c2nnn3c2nc(N2CCN(CC)CC2)c2sccc23)cc1`, the max activation is 5.12%.
Take `COc1cc(-c2nnc(NC(=O)CS(=O)(=O)c3ccc(Cl)cc3)o2)cc(OC)c1OC`: the max activation was -1.85%.
`Cc1ccc(S(=O)(=O)c2nnn3c2nc(N2CCN(c4ccccc4F)CC2)c2cc(Cl)ccc23)cc1C`: the max activation was 4.43%.
With `CCOc1ccc(S(=O)(=O)N(CC(=O)NCCSCc2ccc(C)cc2)c2ccccc2)cc1`, the max activation is 1.63%.
For `CCc1ccc(-n2c(=S)sc3c(=O)n(-c4ccccc4OC)c(=S)[nH]c32)cc1`, the max activation was 0.277%.
For `CC(=O)OC[C@H]1O[C@@H](O[C@H]2[C@H](O)[C@@H](OC(=O)c3ccccc3C(=O)O)[C@H](O)O[C@@H]2COC(C)=O)[C@H](O)[C@@H](OC(=O)c2ccccc2C(=O)O)[C@@H]1O`, the max activation was 2.74%.
For `N#Cc1ccc(-c2ccc(F)cc2)nc1Sc1ccccc1`, the max activation was 5.43%.
Turning to `CCn1cc(C(=O)NCCc2ccccc2)c(=O)c2cc(S(=O)(=O)N3CCCCCC3)ccc21`, the max activation was -2.07%.
For `Cc1ccc(C(=O)COC(=O)c2cccc(N3C(=O)c4c(C)nc5ccccc5c4C3=O)c2)cc1C` the value was 40.4% (active).
With `Cc1c(NS(=O)(=O)c2cccc(C(=O)Nc3ccc(SC(F)F)cc3)c2)c(=O)n(-c2ccccc2)n1C`, the max activation was 33.5% (active).
For `CCc1ccc(OCC(O)CN2CCN(CCO)CC2)cc1` (stereo unspecified) the value was -6.12%; for `CO[C@H]1C=CO[C@@]2(C)Oc3c(C)c(O)c4c(O)c(c(/C=N/N5CCN(C)CC5)c(O)c4c3C2=O)NC(=O)/C(C)=C\C=C[C@H](C)[C@H](O)[C@@H](C)[C@@H](O)[C@@H](C)[C@H](OC(C)=O)[C@@H]1C`, -16.3%.
For `Cc1oc2c(C)c3oc(=O)c(CC(=O)N[C@@H](CC(C)C)C(=O)N[C@@H](Cc4ccccc4)C(=O)O)c(C)c3cc2c1C`, the max activation is 11.4%.
Consider `Cc1ccc(-c2nn3c(=O)cc(CN4CCN(C(=O)Nc5cccc(C(F)(F)F)c5)CC4)nc3s2)cc1`, for which the max activation is 5.13%.
Take `NC(=O)c1ncn([C@@H]2O[C@H](CN=C3NS(=O)(=O)c4ccccc43)[C@@H](O)[C@H]2O)n1`: the max activation was 40.4% (active).
For `Cc1ccc2c(=O)c(C(=O)c3ccc(F)cc3)cn(CC(=O)NC3CCCCC3)c2n1`, the max activation is -2.6%.
With `CN(Cc1ccccc1)C(=O)c1cccc(C(=O)N(C)Cc2ccccc2)c1`, the max activation is 115% (active).
`O=S(=O)(c1ccc(OCC(O)CN2CCN(c3ccccc3Cl)CC2)cc1)N1CCOCC1` (stereo unspecified): the max activation is 7.66%.
